Compounds with a hit are over-represented: about 11% of the library has one in this group of screens.
HPGD block = inhibitors of human 15-hydroxyprostaglandin dehydrogenase (HPGD). P15428. purified HPGD, NADH fluorescence kinetic, PGE2 substrate. Potency, µM, for the others: top-dose activity change, negative = inhibition, most hits filed as inhibitors. 150,000 tested, 4.3% active. AID 894; also: potency is read from the fitted curve at half-maximal effect
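20 nM HPGD preincubated 15 min at room temperature with compound in 50 mM Tris-HCl pH 8, 0.01% Tween 20. Started with 1 mM NAD+ and 30 uM prostaglandin E2; NADH fluorescence (360/450 nm) read 5 times over 30-s intervals, last minus first.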
ALDH1A1 block = ALDH1A1 (human) enzyme inhibition; Purified ALDH1A1, NADH fluorescence, propionaldehyde substrate; Potency, µM (series often up to 75.3 µM), for inactives: at the top dose activity, negative = inhibition, actives largely listed as inhibitors; 220,000 tested, 7.3% active; AID 1030;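 also: potency is read from the fitted curve at half-maximal effect; plate controls were no enzyme wells and a reference inhibitor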
Target sequence (P00352 whole entry, looked up): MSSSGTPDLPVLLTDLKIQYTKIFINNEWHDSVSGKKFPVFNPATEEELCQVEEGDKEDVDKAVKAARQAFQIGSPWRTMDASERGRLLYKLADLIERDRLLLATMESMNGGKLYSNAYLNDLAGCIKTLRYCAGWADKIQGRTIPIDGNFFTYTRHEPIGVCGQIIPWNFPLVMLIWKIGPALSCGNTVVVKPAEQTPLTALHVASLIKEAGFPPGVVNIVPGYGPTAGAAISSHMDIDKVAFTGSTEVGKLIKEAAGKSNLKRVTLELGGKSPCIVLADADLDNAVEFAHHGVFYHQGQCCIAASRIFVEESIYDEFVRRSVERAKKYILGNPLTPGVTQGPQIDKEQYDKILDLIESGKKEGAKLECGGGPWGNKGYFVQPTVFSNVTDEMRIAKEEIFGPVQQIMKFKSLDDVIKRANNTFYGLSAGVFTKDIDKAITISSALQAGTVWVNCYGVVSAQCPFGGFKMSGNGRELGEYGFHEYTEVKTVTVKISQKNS
PNC assembly inh = blocks assembly of the perinucleolar compartment. PC3M PTB-GFP, PNC prevalence imaging, 16 h; stronger effect = lower value. activity change (PNC), negative = inhibition, % at 10 µM. 140,000 tested, 3.1% active. AID 2417;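 active = readout at or below -70, meaning at least 70% loss of cells showing the perinucleolar compartment, a nuclear body marking cancer cells; inconclusive = readout between -30 and a set limit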;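 also: plate controls were DMSO wells for no effect and camptothecin positive control wells for full effect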
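Read-out is percentage of cells bearing a perinucleolar compartment, from automated 20x imaging of fixed, Hoechst-stained PC3M PTB-GFP cells. Cells were seeded 4 h, then exposed 16 h to compound (23 nl of library stock) in duplicate plates.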
Numbers without * were called inactive; u = inconclusive; x = no result given; [ ] = dose if it differs, or a comment. Unless noted, calls follow the shape of the dose curve; as a rule, active = well fitted inhibition curve with a large enough effect (not every such curve was filed as active); inconclusive = small, poorly fitted or top-dose-only effect, or another doubt; inactive = no such curve, though single readings can be large or run the other way. Unless noted, % is scaled to controls: 0 for no effect and ±100 for the full control effect.

SMILES	HPGD block	ALDH1A1 block	PNC assembly inh
Cn1nc(C(=O)NCCc2ccc(S(N)(=O)=O)cc2)c2ccccc2c1=O	x	28%	x
Cc1ccc(NC(=O)c2cc(NC(=O)C3CC=CCC3C(=O)O)ccc2N2CCOCC2)cc1 (centres undefined)	-10%	13µM*	u
CSc1ccc(CNc2ccccc2)cc1	-16%	-14%	-23
CN(CC(=O)NCCc1ccc(S(N)(=O)=O)cc1)c1ccccc1	x	12%	x
O=C(N/N=C\c1ccc(Oc2ccccc2)cc1)c1csnn1	x	9%	x
CCOc1cccc(C(=O)Nc2ccc3oc(Cc4ccc(Cl)cc4)nc3c2)c1	-25%	u	u
CC(C)(C)[C@H]1C=C(C(=O)N2CCN(Cc3ccc4c(c3)OCO4)CC2)O[C@@H](OCc2ccc(CO)cc2)C1	x	-8%	x
COc1ccc(N2CCN(C(c3cccs3)C(C)NS(C)(=O)=O)CC2)cc1 (centres undefined)	x	3%	x
CCOc1ccc(NC(=O)c2cc(SC)ccc2Cl)cc1	-3%	2%	-3
CCCCC(CCCC)=N/N=C/c1c(O)n(CC)c2cc(C3=NNC(=O)CC3)ccc12	-24%	u	38
CCc1nc(SCC(=O)N2CCC(C)CC2)c2c(=O)n(C)c(=O)n(C)c2n1	-10%	11µM*	-14
C=CCn1c(SC(C)CC)nc(O)cc1=O (centres undefined)	-3%	8%	u
O=[N+]([O-])c1ccc(/C=C2\CCC(C3=CCCC3)=C2N2CCOCC2)cc1	-14%	14µM*	66
CC1CC(C)CN(C(=O)c2ccc(NC(=O)c3ccc(=O)[nH]c3)cc2)C1 (centres undefined)	7.9µM*	-6%	21
COC(=O)c1c(N2C(=O)CCC2=O)sc2c1CCCC2	-5%	u	30
CCN(CC)C(=O)c1cn(CC)c(=O)c2cc(OC)c(OC)cc12	-20%	u	-13
O=c1c2c([N+](=O)[O-])cc([N+](=O)[O-])cc2sn1-c1ccc(Br)cc1	2.2µM*	1.4µM*	-7
O=C(NC1CC1)c1ccc(F)cc1Cl	20µM*	-6%	1
CCN(CC)C(=O)CN(c1ccc(C)cc1)S(=O)(=O)c1ccc(SC)cc1	-8%	14µM*	33
C/C(=N\NC(=O)c1nn(C)cc1Br)c1cccc(NC(=O)C2CCCC2)c1	-10%	4%	25
S=c1[nH]nc(C2CCCCC2)n1/N=C/c1ccco1	u	u	-11
CCN(CC)CCCN1C(=O)CSC1c1ccc([N+](=O)[O-])cc1 (centres undefined)	x	2%	x
Cc1cc2cc(CNC(=O)Nc3cccc(Cl)c3)ccc2n1C	-13%	22µM*	-26
CC1(C)Cc2c(C#N)c(N)sc(=S)c2CO1	-11%	11µM*	12
COc1ccc(C(C)NC(=O)C2CCCO2)cc1OC (centres undefined)	-8%	1%	-12
SMILES	HPGD block	ALDH1A1 block	PNC assembly inh
CCN(CC)C(=O)CSc1nnc(CNc2ccc(F)cc2)o1	-11%	-11%	7
COc1ccc(CNc2oc(-c3ccccc3)nc2C#N)cc1	u	u	25
C/C(Cc1ccccc1)=N\NC(=O)c1ccc(F)cc1	-16%	u	85
O=C(NCCO)C(O)C(O)C(=O)NCCO (centres undefined)	x	18µM*	x
CCOc1cccc(/C=N/NC(=S)Nc2ccccc2[N+](=O)[O-])c1O	x	2%	x
CC(=O)OCC(=O)N1CCN(c2ccc([N+](=O)[O-])cc2)CC1	-8%	u	0
Cc1cc(C)nc(N(C#N)Cc2ccc([N+](=O)[O-])cc2)n1	x	1%	x
CCn1nnnc1SCC(=O)Nc1nc(-c2cccs2)cs1	-18%	3.2µM*	u
CCOc1ccc(-c2ccc(/C=C3/C(=N)N4C=CSC4=NC3=O)o2)c([N+](=O)[O-])c1	u	-1%	33
Cc1ccc(OC(=O)c2ccc(N3CCOCC3)c([N+](=O)[O-])c2)cc1	u	7.1µM*	u
C/C(=N/NS(C)(=O)=O)c1ccc2ccccc2c1	-11%	9%	-103*
COc1ccc(-c2cc(CNC(=O)CN(C)Cc3ccccc3)on2)cc1	25µM*	4%	65
Cc1ccc2c(CC(=O)OC(C)C(=O)NCc3ccc4c(c3)OCO4)coc2c1 (centres undefined)	14µM*	-7%	u
O=C(c1cccc(F)c1)N1CCC2(CC1)CCN(c1cccc(-c3ccccc3)c1)CC2	-16%	u	x
CO[C@H]1/C=C/O[C@@]2(C)Oc3c(C)c(O)c4c(O)c(c(/C=N/N5CCN(C)CC5)c(O)c4c3C2=O)NC(=O)/C(C)=C\C=C\[C@H](C)[C@H](O)[C@@H](C)[C@@H](O)[C@@H](C)[C@H](OC(C)=O)[C@@H]1C	-11%	u	x
CCOC(=O)c1c(-c2ccccc2)csc1NC(=O)CSc1ccccc1	-17%	u	-10
CCOC(=O)c1cnc2ccc(C)cc2c1Sc1ccccc1C(=O)OC	-6%	u	-7
CCOC(=O)c1cnc(SCc2nc(N)nc(Nc3ccc(C)cc3)n2)nc1N	-26%	-5%	-81*
O=C(Oc1ccc(C(=S)N2CCOCC2)cc1)c1ccccc1	x	-2%	x
COc1ccc(-n2nnnc2-c2ccccc2)cc1	-11%	9%	-83*
O=C(CNC(=O)/C=C/c1ccccc1)N=Nc1c(O)n(Cc2ccccc2)c2ccccc12	-12%	3.5µM*	-8
COCCNC(=O)c1ccccc1NC(=O)c1ccccc1N(C)S(=O)(=O)c1ccccc1	0%	1%	25
CC(=O)Nc1cccc(Oc2ncnc3scc(-c4ccc(C)cc4)c23)c1	28µM*	u	-83*
COC(=O)c1sc2ccccc2c1-n1cccc1C(=O)C(=O)Nc1ccc(OC)cc1	-22%	u	-21
Cc1cccc(NC(=O)Cn2c(=O)n(CCC(=O)NC3CCCC3)c(=O)c3ccccc32)c1	-14%	6%	-2
SMILES	HPGD block	ALDH1A1 block	PNC assembly inh
Cc1cc(N=NC(=O)c2ccccc2)ccc1O	x	22µM*	x
O=C(CN1CCC(c2nc3ccccc3s2)CC1)NCc1cccs1	u	6.3µM*	23
O=C(NC(=S)N1CCCCC1)c1cccs1	-21%	u	15
CCCOc1ccc(C(=O)C(CN2CCCC2)c2ccccc2)cc1 (centres undefined)	-3%	-7%	-113*
Cn1cccc1C1C(C#N)=C(N)OC2=C1C(=O)CC(C)(C)C2 (centres undefined)	x	-11%	x
c1ccc(-c2cnn3nnnc3n2)cc1	-14%	11%	-11
O=P(O)(O)C(O)C(F)(F)C(F)(F)C(F)(F)C(F)F (centres undefined)	-13%	-5%	u
CS(=O)(=O)c1ccc(C(O)C(CO)NC(=O)C(Cl)Cl)cc1 (centres undefined)	-11%	2%	x
O=C1CC(N2CCC(c3nc4ccccc4o3)CC2)C(=O)N1Cc1cccs1 (centres undefined)	3%	u	-3
CN(C)S(=O)(=O)c1cccc(NC(=S)Nc2cc(Cl)cc(Cl)c2)c1	-23%	u	35
COc1cc(/C=C(\NC(C)=O)C(=O)NC(C)(C)CC(C)(C)C)ccc1OC(C)=O	-8%	5%	28
O=C(O)[C@H]1CCc2ccc3ccccc3c2[C@H]1c1cccc2ccccc12	-2%	10%[13.5 µM]	x
COCCCNC(=O)c1cccc(NC(=O)c2ccccc2)c1	-8%	14%	2

Source: PubChem BioAssay (National Center for Advancing Translational Sciences (NCATS))
